In PubChem BioAssay AID1835 (Johns Hopkins Ion Channel Center, 2009):
In all, about 2,400 compounds went through this assay and about 750 (31%) were called active.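 How the source made its calls: active means median signal gain over dofetilide-blocked control wells reaching their mean plus 3 SD, so readout 1 at least 0; inactive means the rest.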 The list shows a part of the results.

These molecules were tested against Voltage-gated inwardly rectifying potassium channel KCNH2 (Homo sapiens) (UniProt Q12809) (assay: hERG protection against dofetilide inhibition, confirmation, cell-based, thallium flux, duplicate retest, dofetilide IC70 (AID 1835)). Conditions: hERG cell line, FluxOR thallium flux, dofetilide-blocked; at 10 µM; hits give high values.
Voltage-gated inwardly rectifying potassium channel KCNH2 (Homo sapiens), sequence (Q12809 whole entry, looked up): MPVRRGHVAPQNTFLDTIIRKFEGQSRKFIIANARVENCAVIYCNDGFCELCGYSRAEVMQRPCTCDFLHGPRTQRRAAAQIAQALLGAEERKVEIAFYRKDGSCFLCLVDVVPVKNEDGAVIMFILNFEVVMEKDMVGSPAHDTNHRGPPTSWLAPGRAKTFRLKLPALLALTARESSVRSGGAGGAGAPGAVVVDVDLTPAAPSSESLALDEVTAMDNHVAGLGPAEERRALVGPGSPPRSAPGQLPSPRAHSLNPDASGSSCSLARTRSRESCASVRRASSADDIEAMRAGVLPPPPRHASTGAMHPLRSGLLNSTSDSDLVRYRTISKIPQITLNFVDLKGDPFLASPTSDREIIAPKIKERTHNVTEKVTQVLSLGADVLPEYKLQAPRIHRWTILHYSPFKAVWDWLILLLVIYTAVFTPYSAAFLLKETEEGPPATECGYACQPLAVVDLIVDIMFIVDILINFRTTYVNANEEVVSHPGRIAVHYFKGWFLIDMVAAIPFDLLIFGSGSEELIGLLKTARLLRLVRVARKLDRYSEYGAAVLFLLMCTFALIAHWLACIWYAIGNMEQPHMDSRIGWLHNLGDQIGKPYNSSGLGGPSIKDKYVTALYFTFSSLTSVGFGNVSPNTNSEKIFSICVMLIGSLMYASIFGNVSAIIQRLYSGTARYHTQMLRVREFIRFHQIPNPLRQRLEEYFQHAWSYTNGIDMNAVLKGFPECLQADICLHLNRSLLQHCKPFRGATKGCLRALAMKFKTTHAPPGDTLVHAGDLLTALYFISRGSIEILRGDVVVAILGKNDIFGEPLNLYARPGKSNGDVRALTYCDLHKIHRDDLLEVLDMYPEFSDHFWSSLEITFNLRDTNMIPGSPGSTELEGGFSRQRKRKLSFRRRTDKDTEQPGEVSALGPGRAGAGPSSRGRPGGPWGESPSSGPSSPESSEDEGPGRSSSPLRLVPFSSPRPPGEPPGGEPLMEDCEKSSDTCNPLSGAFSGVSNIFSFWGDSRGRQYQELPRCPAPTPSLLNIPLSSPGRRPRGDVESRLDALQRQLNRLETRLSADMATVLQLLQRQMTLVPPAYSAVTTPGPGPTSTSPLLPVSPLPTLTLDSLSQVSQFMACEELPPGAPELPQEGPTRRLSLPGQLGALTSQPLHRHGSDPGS

Compound	activity increase over dofetilide control, less the hit threshold
Cc1cccc(NC(=O)CN2C(=O)S/C(=C\c3cccn3-c3cccc(C(=O)O)c3)C2=O)c1	7% (active)
S=c1nc(COc2ccccc2)[nH]c2ccccc12	100% (active)
O=C(NCc1ccc(Cl)cc1)C1CCN(S(=O)(=O)c2cccc3nonc23)CC1	-5% (inactive)
Cc1cc(C)nc(NS(=O)(=O)c2ccc(NC(=O)Cc3ccccc3)cc2)n1	-5% (inactive)
COc1ccc2nc(/N=C/c3c(C)[nH]n(-c4ccc(C)cc4C)c3=O)sc2c1	88% (active)
Cc1cccc(N(C(=O)c2csnn2)C(C(=O)NCc2ccccc2)c2ccncc2)c1 (centres undefined)	-11% (inactive)
Cc1ccc2cc(CCNC(=O)C(=O)c3c(C)[nH]c4ccccc34)c(=O)[nH]c2c1	-20% (inactive)
c1cnc2c(Oc3ncnc4sccc34)cccc2c1	-11% (inactive)
CC(/C=C1\SC(=S)N(NS(=O)(=O)c2ccc(C)cc2)C1=O)=C\c1ccccc1	7% (active)
COC(=O)c1ccc(NC(=O)COC(=O)C2CC(=O)N(Cc3ccccc3)C2)cc1 (centres undefined)	-29% (inactive)
Cc1ccc2c(c1)C1CN(C)CCC1N2C(=S)NC(=O)c1ccc(Br)cc1 (centres undefined)	-26% (inactive)
COc1ccc(/C=N/NC(=O)c2ccncc2)cc1CN1CCCc2ccccc21	3% (active)
CN(C(=O)c1ccc(Cl)c(S(=O)(=O)N2CCOCC2)c1)c1ccccc1C(=O)O	7% (active)
Cc1cccc(NC(=O)CCNC(=O)c2ccco2)c1C	-13% (inactive)
O=C(c1n[nH]c2c1CCCC2)n1ccnc1	-2% (inactive)
O=C(C1CCN(S(=O)(=O)c2cc(Cl)ccc2Cl)CC1)N1CCOCC1	-16% (inactive)
CCCN(Cc1ccccc1)C(=S)NC(=O)c1ccccc1[N+](=O)[O-]	52% (active)
Cc1ccc(N2C(=O)c3ccccc3C2(O)c2ncc[nH]2)cc1 (centres undefined)	-18% (inactive)
CCCCOc1ccc(-c2c(C#N)c(N)[nH]c(=S)c2C#N)cc1	38% (active)
CC(C)(C)c1cc(CCC(=O)NCc2ccncc2)cc(C(C)(C)C)c1O	-11% (inactive)
C=CCNC(=O)c1ccccc1NC(=O)COc1ccc(OC)cc1	-2% (inactive)
Cn1cc(/C=N/n2cnc3scc(-c4ccc(Cl)cc4)c3c2=O)c2ccccc21	-10% (inactive)
COc1cccc(N2CCN(CC(=O)NC(=O)NCc3ccco3)CC2)c1	-9% (inactive)
CCOC(=O)CP(=O)(c1ccccc1)c1ccccc1	-9% (inactive)
O=C(NC(=S)Nc1nc2ccccc2s1)c1cccs1	52% (active)

Compound	activity increase over dofetilide control, less the hit threshold
CC(OC(=O)c1cc2c(s1)CCCCC2)C(=O)NC(N)=O (centres undefined)	-5% (inactive)
O=C(O)c1cccc2cc(-c3ccccc3)oc(=O)c12	-13% (inactive)
CCOC(=O)c1c(C)oc2cc(Br)c(OC)cc12	-2% (inactive)
COc1ccccc1NC(=S)NC(=O)c1ccc(-c2ccc(Cl)cc2)o1	8% (active)
Cc1cccc(NC(=O)CN2C(=O)S/C(=C\c3ccc(-c4cccc(C(=O)O)c4C)o3)C2=O)c1	71% (active)
O=C(NC(=S)Nc1ccccn1)c1cc(-c2ccccc2)nc2ccccc12	1% (active)
O=C(CN1C(=O)c2ccccc2S1(=O)=O)NCCSCc1ccccc1Cl	-16% (inactive)
Cc1ccc2[nH]c(=O)c(C(c3nnnn3C3CCCC3)N3CCCc4ccccc43)cc2c1 (centres undefined)	-4% (inactive)
COc1ccc(-c2csc(NC(=S)NC(=O)c3cccs3)n2)cc1Br	6% (active)
CCCCCOc1ccc(C2C(C(C)=O)=C(C)Nc3ncnn32)cc1OC (centres undefined)	-11% (inactive)
Cc1ccc(C(=O)Nc2sc3c(c2C(=O)O)CCCCC3)o1	-22% (inactive)
CCOc1cccc(Nc2cc3n(c(=O)n2)CCc2cc(OC)c(OC)cc2-3)c1	-22% (inactive)
S=c1[nH]cnc2scc(-c3ccc(Cl)cc3)c12	22% (active)
CC1(C)CC(=O)c2c(nn(-c3ccccc3)c2-c2ccncc2)C1	-7% (inactive)
CCOC(=O)c1[nH]c(=O)[nH]c1COC(=O)c1cc2ccccc2o1	-2% (inactive)
CN1C(=O)CSc2ccc(NC(=O)N3CCc4ccccc43)cc21	-10% (inactive)
Cc1ccc(C(=O)c2ccccc2C(=O)O)c(O)c1	-6% (inactive)
Cc1cccc(/C=N/Nc2ccc3ccccc3n2)c1	-3% (inactive)
CC(=O)Oc1c(-c2ccc(Br)o2)oc2ccccc2c1=O	66% (active)
Cc1cccnc1NC(=O)c1csnn1	-3% (inactive)
COc1ccc(NC(=O)CCN2C(=O)C3C4C=CC(C4)C3C2=O)cc1 (centres undefined)	-14% (inactive)
Cn1c(=S)[nH]c2sc3c(c2c1=O)CCC(C(C)(C)C)C3 (centres undefined)	59% (active)
O=C(CCc1ccccc1)Nc1nnc(-c2ccccn2)o1	-12% (inactive)
COc1cc(/C=C/C(=O)N[C@@H](Cc2c[nH]c3ccccc23)C(=O)O)ccc1O	-8% (inactive)
